# Measurements published in PubChem BioAssay.
# Active and inactive are the calls of the source. Unless noted, how the calls were made is not given here.
# Legend:
# [1] = tested on: Wnt5a (protein binding on small-molecule microarray); assay: small molecules binding Wnt5a protein – biophysical, small-molecule microarray, 635/667 nm fluorescence, primary screen (AID 1142); details: 635 nm fluorescence, higher = more signal;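 further: fluorescence read at 667 nm with signal to noise per printed feature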
# [2] = ATP-based viability of Huh7 replicon cells – cell-based, CellTiter-Glo luminescence, basal, 48 h, cytotoxicity control for HCV replication inhibitor project, primary screen (AID 1143); details: higher = more signal, called active from +8 up or from −8 down;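 further: Huh7 hepatoma cells carrying a hepatitis C replication reporter with no stimulus; test concentration not given here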
# [3] = Pseudomonas biofilm growth suppression – PAO1 strain, BacTiter-Glo luminescence, LB-PBS, primary screen (AID 1144); details: P. aeruginosa PAO1 biofilm, 12 h, higher = more signal
# [4] = basal CRE-LacZ reporter activity in PC12 – cell-based, unstimulated, primary screen (AID 1145); details: no forskolin, luminescence, 4.5 h, higher = more signal, called active from +8 up or from −8 down
# [5] = forskolin-driven CRE-LacZ activity in PC12 – cell-based, CRE-LacZ reporter, forskolin-stimulated, primary screen (AID 1146); details: luminescence, 4.5 h, higher = more signal, called active from +8 up or from −8 down;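 further: PC12 cells with 6xCRE LacZ reporter stimulated by forskolin 10 µM; beta-galactosidase reporter signal reflecting CREB driven transcription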
# [6] = biological target: Streptavidin (Streptomyces avidinii) (UniProt P22629); assay: compounds binding control protein streptavidin – biophysical, small-molecule microarray, 635/667 nm fluorescence, artefact control for SMM compound annotation, primary screen (AID 1147); details: higher = more signal;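 further: signal reflects streptavidin binding to arrayed compounds as a control protein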
# Streptavidin (Streptomyces avidinii), sequence (P22629 whole entry, looked up): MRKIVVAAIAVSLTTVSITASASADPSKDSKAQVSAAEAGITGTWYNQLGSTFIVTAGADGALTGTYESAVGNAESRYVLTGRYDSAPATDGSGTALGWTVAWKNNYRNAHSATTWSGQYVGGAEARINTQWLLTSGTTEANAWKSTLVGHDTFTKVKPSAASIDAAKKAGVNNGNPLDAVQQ
# [7] = probe aInhba binding on compound microarray – biochemical, small-molecule microarray, 635/667 nm fluorescence, primary screen (AID 1148); details: higher = more signal;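 further: score merges 667nm spot fluorescence with signal-to-noise for antibody binding to printed compounds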
# Torsin-1A (Homo sapiens) [8] = biological target: Torsin-1A (Homo sapiens) (UniProt O14656); assay: TOR1A wild-type binding on microarray – cell lysate, small-molecule microarray, lysate, 635/667 nm, primary screen (AID 1149); details: COS7 hTOR1A-WT lysate, 635 nm fluorescence, higher = more signal
# Torsin-1A (Homo sapiens), sequence (O14656 whole entry, looked up): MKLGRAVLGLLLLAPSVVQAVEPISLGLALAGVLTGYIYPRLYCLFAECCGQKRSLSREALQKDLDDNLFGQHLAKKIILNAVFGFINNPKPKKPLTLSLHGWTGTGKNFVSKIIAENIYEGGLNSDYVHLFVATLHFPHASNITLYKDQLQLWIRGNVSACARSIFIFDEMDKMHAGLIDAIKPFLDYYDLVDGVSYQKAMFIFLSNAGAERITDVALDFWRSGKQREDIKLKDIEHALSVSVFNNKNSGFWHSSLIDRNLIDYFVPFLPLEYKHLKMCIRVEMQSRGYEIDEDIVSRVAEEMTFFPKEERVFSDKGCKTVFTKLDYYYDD
# Torsin-1A (Homo sapiens) [9] = biological target: Torsin-1A (Homo sapiens) (UniProt O14656); assay: torsin A mutant lysate binding on microarrays – cell lysate, small-molecule microarray, COS7 lysate, 635/667 nm fluorescence, primary screen (AID 1150); details: COS7 hTOR1A mutant lysate, 635 nm fluorescence, higher = more signal;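 further: score pools 667 nm emission and signal to noise measuring lysate protein binding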
# [10] = tested on: Sonic hedgehog protein (Shh); assay: Sonic hedgehog microarray binding compounds – biochemical, small-molecule microarray, 635/667 nm fluorescence, primary screen (AID 1151); details: 635 nm fluorescence, higher = more signal;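 further: Shh protein binding to compounds spotted on small-molecule microarray slides; score combines spot fluorescence intensity with signal-to-noise across triplicate slides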
# [11] = optical density shifts of acrAB sulA E. coli – strain DRC41, OD650, 48 h, E. coli filamentation inducer project, primary screen (AID 1152); details: higher = more signal, called active from +8 up or from −8 down;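 further: E. coli MC1000 strain DRC41 lacking acrAB efflux pump and sulA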
# [12] = probe aLefty1 binding on compound microarray – biochemical, small-molecule microarray, 635/667 nm fluorescence, primary screen (AID 1153); details: higher = more signal;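 further: score merges spot fluorescence with signal-to-noise ratio from the scanned slide images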
# [13] = plasmodial surface anion channel blockers, osmotic lysis – cell-based, P. falciparum Indochina, OD700, 1 h, primary screen (AID 1154); details: P. falciparum Indochina infected RBC osmotic lysis, higher = more signal, called active from +8 up or from −8 down
# [14] = plasmodial surface anion channel blockers, osmotic lysis – cell-based, P. falciparum Indochina, OD700, 2 h, primary screen (AID 1155);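 further: lysis reports solute entry through the parasite surface anion channel PSAC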; details: P. falciparum Indochina infected erythrocytes, higher = more signal, called active from +8 up or from −8 down
# [15] = changes in parasitized red cell lysis, either direction – P. falciparum Indochina, OD700, 3 h, PSAC antagonist project, primary screen (AID 1156); details: P. falciparum-infected erythrocytes, osmotic lysis, higher = more signal, called active from +8 up or from −8 down
# [16] = plasmodial surface anion channel blockers, osmotic lysis – cell-based, P. falciparum Indochina, OD700, 18 h, primary screen (AID 1157); details: P. falciparum Indochina infected erythrocytes, osmotic lysis OD700, 18 h; higher = more signal, called active from +8 up or from −8 down
# [17] = S6 kinase pathway phospho-S6 level changes – cell-based, A549, cytoblot, luminescence, serum-stimulated, primary screen (AID 1158); details: 5 h, higher = more signal;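 further: serum-stimulated A549 lung adenocarcinoma cells; signal is phosphorylated S6 detected by cytoblot immunostaining with HRP secondary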
# [18] = biological target: NADPH oxidase 2 (Homo sapiens) (UniProt P04839); assay: compounds shifting NOX2 Amplex Red fluorescence – cell-based, HEK293-NOX2, PMA-stimulated, NOX inhibitor project, primary screen (AID 1159); details: 45 min, higher = more signal, called active from +8 up or from −8 down; further: test concentration not given here
# NADPH oxidase 2 (Homo sapiens), sequence (P04839 whole entry, looked up): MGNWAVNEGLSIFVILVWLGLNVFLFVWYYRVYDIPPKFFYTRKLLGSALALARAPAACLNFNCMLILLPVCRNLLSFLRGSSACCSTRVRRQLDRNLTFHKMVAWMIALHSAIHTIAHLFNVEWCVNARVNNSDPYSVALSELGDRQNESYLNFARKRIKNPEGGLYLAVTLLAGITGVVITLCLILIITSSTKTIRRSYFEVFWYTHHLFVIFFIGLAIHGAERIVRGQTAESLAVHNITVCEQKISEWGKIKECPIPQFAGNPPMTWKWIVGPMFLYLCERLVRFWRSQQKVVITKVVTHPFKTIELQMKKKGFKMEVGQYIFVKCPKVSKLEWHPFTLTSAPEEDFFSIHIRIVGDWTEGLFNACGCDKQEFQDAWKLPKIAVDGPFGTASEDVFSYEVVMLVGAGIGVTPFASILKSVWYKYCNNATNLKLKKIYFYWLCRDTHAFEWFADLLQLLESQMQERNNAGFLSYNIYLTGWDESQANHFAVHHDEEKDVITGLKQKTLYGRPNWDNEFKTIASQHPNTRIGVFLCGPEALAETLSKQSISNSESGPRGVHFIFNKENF
# [19] = biological target: NADPH oxidase 4 (Homo sapiens) (UniProt Q9NPH5); assay: compounds shifting NOX4 Amplex Red fluorescence – cell-based, HEK293-NOX4, tetracycline-induced, NOX inhibitor project, primary screen (AID 1160); details: HEK293-NOX4, Amplex Red H2O2 fluorescence, 45 min; higher = more signal, called active from +8 up or from −8 down
# NADPH oxidase 4 (Homo sapiens), sequence (Q9NPH5 whole entry, looked up): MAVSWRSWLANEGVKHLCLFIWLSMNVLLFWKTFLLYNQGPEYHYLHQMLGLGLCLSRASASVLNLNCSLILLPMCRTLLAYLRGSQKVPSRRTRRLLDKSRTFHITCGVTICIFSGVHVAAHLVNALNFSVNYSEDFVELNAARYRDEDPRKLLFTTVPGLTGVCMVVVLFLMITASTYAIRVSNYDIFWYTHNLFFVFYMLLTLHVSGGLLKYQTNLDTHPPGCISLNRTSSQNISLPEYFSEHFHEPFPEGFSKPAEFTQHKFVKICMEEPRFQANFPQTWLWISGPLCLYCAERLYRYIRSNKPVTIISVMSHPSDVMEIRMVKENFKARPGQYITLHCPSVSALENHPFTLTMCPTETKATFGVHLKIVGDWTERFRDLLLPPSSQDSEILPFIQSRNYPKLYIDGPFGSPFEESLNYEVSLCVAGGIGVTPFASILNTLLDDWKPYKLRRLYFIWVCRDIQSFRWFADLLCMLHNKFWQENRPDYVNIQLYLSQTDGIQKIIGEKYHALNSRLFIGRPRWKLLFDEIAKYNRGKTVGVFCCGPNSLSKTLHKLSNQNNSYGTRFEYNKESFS
# [20] = biological target: NADPH oxidase 5 (Homo sapiens) (UniProt Q96PH1); assay: compounds shifting NOX5 Amplex Red fluorescence – cell-based, HEK293-NOX5, NOX inhibitor project, primary screen (AID 1161); details: HEK293-NOX5, ionomycin, 45 min, higher = more signal
# NADPH oxidase 5 (Homo sapiens), sequence (Q96PH1 whole entry, looked up): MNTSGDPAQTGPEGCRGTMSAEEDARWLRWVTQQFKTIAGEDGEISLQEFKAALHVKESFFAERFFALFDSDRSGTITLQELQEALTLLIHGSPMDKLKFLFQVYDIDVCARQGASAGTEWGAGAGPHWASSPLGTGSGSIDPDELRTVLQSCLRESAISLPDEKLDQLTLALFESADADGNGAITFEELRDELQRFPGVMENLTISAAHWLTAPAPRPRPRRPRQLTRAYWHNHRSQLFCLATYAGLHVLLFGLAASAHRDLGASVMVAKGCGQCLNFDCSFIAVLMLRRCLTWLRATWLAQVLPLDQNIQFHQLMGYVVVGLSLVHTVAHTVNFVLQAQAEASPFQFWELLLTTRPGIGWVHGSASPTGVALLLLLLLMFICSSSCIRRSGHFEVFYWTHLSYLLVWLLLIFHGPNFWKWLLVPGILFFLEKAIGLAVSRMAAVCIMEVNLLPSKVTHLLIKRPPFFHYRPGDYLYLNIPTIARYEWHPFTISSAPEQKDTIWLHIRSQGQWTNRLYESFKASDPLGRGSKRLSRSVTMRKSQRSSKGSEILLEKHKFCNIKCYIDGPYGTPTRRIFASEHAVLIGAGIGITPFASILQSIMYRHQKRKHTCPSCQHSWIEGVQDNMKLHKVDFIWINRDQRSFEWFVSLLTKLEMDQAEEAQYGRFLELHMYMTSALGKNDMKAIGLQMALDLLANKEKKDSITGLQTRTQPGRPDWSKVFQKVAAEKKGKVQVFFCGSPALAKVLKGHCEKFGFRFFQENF
SMILES,composite z-score [1],z-score [2],z-score [3],z-score [4],z-score [5],composite z-score [6],composite z-score [7],composite z-score (Torsin-1A (Homo sapiens) [8]),composite z-score (Torsin-1A (Homo sapiens) [9]),composite z-score [10],z-score [11],composite z-score [12],z-score [13],z-score [14],z-score [15],z-score [16],z-score [17],z-score [18],z-score [19],z-score [20]
C#CCN1[C@@H](Cc2ccccc2)C(=O)O[C@H](Cc2ccccc2)[C@@H]1/C=C/C1CC1,-0.0041,-3.05 (inactive),1.18 (inactive),2.12 (inactive),-0.0861 (inactive),-0.497,-0.0763,0.459,0.84,0.482,0.827 (inactive),-0.103,-0.396 (inactive),0.317 (inactive),-0.199 (inactive),-0.48 (inactive),-0.328,-0.279 (inactive),-0.284 (inactive),-2.19
C=C(COC)C(=O)CC[C@H](OC(=O)c1cccnc1)c1ccc(OCCO)cc1,0.965,-2.1 (inactive),0.385 (inactive),1.54 (inactive),0.755 (inactive),0.257,0.103,0.613,1.43,2.4,-0.367 (inactive),-0.285,9.54 (active),1.2 (inactive),0.247 (inactive),0.553 (inactive),-0.271,-0.253 (inactive),0.592 (inactive),-1.26
COC(=O)[C@@]1(Cc2ccc(OC)cc2)[C@H]2c3cc(C(=O)N4CCCC4)n(CCn4cc([N+](=O)[O-])nc4C)c3C[C@H]2CN1C(=O)c1ccccc1,1.94,-0.798 (inactive),-0.245 (inactive),0.779 (inactive),0.861 (inactive),2.22,1.84,-0.236,1.75,-0.455,-2.21 (inactive),2.16,2.38 (inactive),0.0212 (inactive),0.217 (inactive),0.543 (inactive),-0.108,0.54 (inactive),-1.39 (inactive),-2.54
COCCOC(=O)N1C(=O)[C@@]2(c3cc(C#CCC(C(=O)OC)C(=O)OC)ccc31)[C@H](C(=O)Nc1nc3ccccc3s1)[C@H]1C(=O)O[C@H](c3ccccc3)[C@H](c3ccccc3)N1[C@@H]2c1ccc(OCCO)cc1,0.555,-0.835 (inactive),-0.00208 (inactive),1.71 (inactive),0.323 (inactive),0.532,0.79,1.07,0.596,2.23,0.836 (inactive),0.529,5.5 (inactive),1.77 (inactive),0.832 (inactive),1.39 (inactive),-0.265,1.75 (inactive),1.03 (inactive),1.33
[N-]=[N+]=Nc1ccccc1[C@H]1OC(c2ccc(OCCCO)cc2)=N[C@@]1(Cc1ccccc1)C(=O)NCC(O)CO (stereo not given in full),0.96,-2.87 (inactive),-0.48 (inactive),-1.49 (inactive),-1.2 (inactive),0.211,0.121,0.36,0.807,-1.32,0.348 (inactive),0.425,33.6 (active),30.4 (active),0.849 (inactive),8.56 (active),-0.0737,-0.455 (inactive),1.67 (inactive),1.31
CCCCCCc1nc(Cc2cc(OC)c(OC)c(OC)c2)cc2c1[Si](C(C)C)(C(C)C)O[C@H]2c1ccccc1,-0.0493,-2.1 (inactive),0.129 (inactive),0.367 (inactive),0.0748 (inactive),0.0406,-0.154,0.128,-0.155,1.19,-1.42 (inactive),0.092,0.612 (inactive),0.482 (inactive),0.491 (inactive),-0.23 (inactive),-0.147,-0.472 (inactive),-0.137 (inactive),-1.73
COC(=O)[C@H](Cc1ccccc1)N1CC2=CCCC=C[C@@H]2[C@H]1[C@H](O)Cc1ccccc1,-0.0279,-1.02 (inactive),1.09 (inactive),2.4 (inactive),1.07 (inactive),0.916,-0.0332,-0.214,-0.371,0.848,-0.53 (inactive),0.315,1.31 (inactive),0.492 (inactive),0.429 (inactive),0.256 (inactive),-0.232,-0.286 (inactive),-0.477 (inactive),-0.647
O=C1O[C@@H](c2ccccc2)[C@@H](c2ccccc2)N2[C@@H](c3ccc(OCCO)cc3)[C@]3(C(=O)Nc4ccc(C#CCCO)cc43)[C@@H](C(=O)O)[C@H]12,0.529,-0.579 (inactive),-0.155 (inactive),-0.761 (inactive),-0.0408 (inactive),1.84,1.34,0.892,0.203,0.688,0.624 (inactive),1.31,1.93 (inactive),-0.0017 (inactive),0.88 (inactive),-0.097 (inactive),-0.197,2.08 (inactive),0.716 (inactive),1.1
C=CCC(OC(C)=O)[C@@H]1[C@@H](N(Cc2cccc3ccccc23)C(=O)Cc2ccc(OC)cc2)c2cc(OCCCO)ccc2N1C(=O)c1ccc2ccccc2c1 (stereo not given in full),-0.186,-3.04 (inactive),-0.719 (inactive),0.0458 (inactive),-0.383 (inactive),0.172,-0.152,0.794,-0.118,0.239,0.808 (inactive),0.147,0.79 (inactive),-0.443 (inactive),-0.214 (inactive),-0.691 (inactive),1.2,-2.11 (inactive),-1.24 (inactive),-0.827
